Hits are enriched below; roughly 2.1% of the tested compounds scored in any of these assays.
Ecoli rRNA inh = reduced GFP signal of wild-type E. coli, primary screen, bacterial rRNA inhibitor project, GFP/RFP fluorescence, OD600, single point; E. coli WT GFP vs humanized-ribosome RFP mutants, 24 h; stronger effect = lower value; DMSO median 0, no signal -100; GFP signal change (wild-type ribosome), % (no concentration beside the values); 350,000 compounds, 1.6% hits; AID 720706, 2013;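 active = significant combined selectivity score with lowered wild-type GFP, culture density cut under 30%, mutant RFP and density less affected; inactive = any of these conditions unmet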
ARNT-TACC3 inh = disruptors of ARNT/TACC3 protein interaction, primary screen, biochemical, AlphaScreen, single concentration. AlphaScreen His-ARNT PAS-B/GST-TACC3 binding, luminescence; TACC3 fragment carries E629A point mutation. AID 623870, 2012. inhibition, % at 9.99 µM. 390,000 compounds, 0.66% hits;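 active = mean inhibition of replicates at least 50% and at least half of replicates each reaching 50%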
CFTR F508del cor = F508del CFTR correction, initial screen, CFBE line, single point. activity (quench increase), % at 7.58 µM. CFBE cells, YFP halide quenching; stimulated with forskolin plus potentiator P3; % fluorescence drop versus neutral controls. 350,000 compounds, 0.36% hits;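 active = mean added fluorescence quench of at least 8% versus neutral control, with both replicates also reaching 8%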;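 also: cells transiently co-express mutant CFTR-F508del with the halide-sensitive YFP; corrector assay measuring rescue of mutant channel to the surface after 24 h compound exposure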
PvdQ acylase = P. aeruginosa PvdQ acylase inhibitors, primary screen, biochemical, fluorescence, plate reader and imaging, single point. inhibition, % at 10 µM. 340,000 compounds, 0.063% hits. purified PvdQ acylase; in the data active = inhibition above about 30%, passing the limit was not always enough
ERAP1 HTS inh = human ERAP1 aminopeptidase inhibitors, primary screen, biochemical, single point, plate reader | Endoplasmic reticulum aminopeptidase 1 (Homo sapiens), Q9NZ08 | recombinant ERAP1, Leu-AMC fluorescence, 60 min | inhibition, % at 10.7 µM | 340,000 compounds, 0.15% hits | AID 652197, 2013;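 active = mean replicate inhibition of at least 30%, or all replicates individually reaching that 30% level; inactive = mean below 30% and not every replicate reaching it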
Target sequence (Q9NZ08 whole entry, looked up): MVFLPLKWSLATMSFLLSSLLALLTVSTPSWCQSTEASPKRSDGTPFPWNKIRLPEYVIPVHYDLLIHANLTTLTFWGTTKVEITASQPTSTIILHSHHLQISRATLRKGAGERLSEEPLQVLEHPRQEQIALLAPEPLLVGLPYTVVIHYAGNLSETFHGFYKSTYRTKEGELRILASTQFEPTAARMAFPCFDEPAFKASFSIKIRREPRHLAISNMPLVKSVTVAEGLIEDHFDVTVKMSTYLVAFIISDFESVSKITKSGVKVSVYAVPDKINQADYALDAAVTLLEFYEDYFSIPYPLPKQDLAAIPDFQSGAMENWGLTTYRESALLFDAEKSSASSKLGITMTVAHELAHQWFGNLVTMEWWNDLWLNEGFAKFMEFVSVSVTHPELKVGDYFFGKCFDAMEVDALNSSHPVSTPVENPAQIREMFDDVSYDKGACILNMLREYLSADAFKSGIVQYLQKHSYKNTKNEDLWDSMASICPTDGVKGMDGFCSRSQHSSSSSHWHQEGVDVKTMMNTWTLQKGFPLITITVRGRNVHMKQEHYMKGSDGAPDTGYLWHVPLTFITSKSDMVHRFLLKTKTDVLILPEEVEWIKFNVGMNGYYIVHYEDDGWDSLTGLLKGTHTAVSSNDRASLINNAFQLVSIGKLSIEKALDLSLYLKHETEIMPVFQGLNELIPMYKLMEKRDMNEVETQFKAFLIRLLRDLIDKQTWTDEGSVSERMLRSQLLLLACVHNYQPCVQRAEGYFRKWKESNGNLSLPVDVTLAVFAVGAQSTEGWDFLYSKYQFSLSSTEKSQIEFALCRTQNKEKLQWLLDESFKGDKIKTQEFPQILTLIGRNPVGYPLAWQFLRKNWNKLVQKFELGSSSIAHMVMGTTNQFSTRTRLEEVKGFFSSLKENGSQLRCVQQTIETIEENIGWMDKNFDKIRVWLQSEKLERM
A number is an active result; – = inactive; · = not tested or not shown.

SMILES	Ecoli rRNA inh	ARNT-TACC3 inh	CFTR F508del cor	PvdQ acylase	ERAP1 HTS inh
CCn1c(C)[n+](CC)c2ccc(C(=O)N(C)c3ccccc3)cc21	–	–	–	–	71.3
CC12CC(NC(=O)N1c1cccc(C(=O)Nc3ncn[nH]3)c1)c1ccccc1O2 (stereo not given)	·	21	·	–	·
CCCC(O)C#Cc1cnc2c(c1)C(=O)N([C@H](C)CO)C[C@H](C)[C@H](CN(C)S(=O)(=O)c1cn(C)cn1)O2 (stereo not given in full)	–	–	–	·	–
Cn1nccc1C(=O)N/N=C/c1c(O)ccc2ccccc12	–	–	11	–	–
O=S(=O)(O)c1cc(O)c2ccc(Nc3ccccc3)cc2c1	–	–	–	–	40
COc1ccc(S(=O)(=O)NCCOc2ccccc2)cc1-n1cnnn1	–	·	–	–	–
Cc1cc(N2CCCC2)c(F)cc1/C=C\[N+](=O)[O-]	–	–	28	–	·
Cc1cccc(OCCNC(=O)c2ccc(Cl)c(S(=O)(=O)NCc3cccnc3)c2)c1	–	–	14.3	–	–
c1ccc2c(-c3csc(-c4ccncc4)n3)c[nH]c2c1	-27	–	–	–	–
C/C(O)=c1/c(=O)nc2cccc3c2=c1c1ccccc1c3=O	–	46	–	–	–
COC1=Nc2ccccc2N2CCN=C12	–	·	–	·	–
C[C@H]1CN([C@@H](C)CO)C(=O)c2cccc(NS(=O)(=O)c3ccc(F)cc3)c2O[C@H]1CN(C)Cc1ccncc1	–	–	–	·	–
CC(=O)Nc1ccc(NC(=O)C(C)OC(=O)C23CC4CC(CC(Cl)(C4)C2)C3)cc1 (stereo not given)	-25.9	–	–	–	–
FC(F)(F)c1ccccc1Cc1c(-c2ccccc2)nc2ccc(Br)cn12	-27	·	–	·	·
C[C@H](CO)N1C[C@H](C)[C@H](CN(C)Cc2ccc(C(=O)O)cc2)Oc2c(NC(=O)C3CCCCC3)cccc2C1=O	–	–	–	·	–
COc1ccc(Cc2c(-c3cccc(Br)c3)nc3ccc(Cl)cn23)c(C)c1	–	·	–	·	–
Cc1ccc2nc(-c3ccc(O)cc3)oc2c1	–	–	–	31.8	–
CC(=O)c1ccc(OCc2cn(CC(=O)c3ccc(O)cc3)nn2)c(C)c1	-31	·	–	·	·
O=C(N/N=C/c1cccnc1)c1ccccc1NS(=O)(=O)c1cccs1	-30	–	–	–	–
COc1cccc(C(=O)Nc2ccc3c(c2)C(=O)N(C)C[C@@H](OC)[C@@H](C)CN(C(=O)C2CCCC2)[C@@H](C)CO3)c1	–	–	–	·	–
CCCC#Cc1ccc2c(c1)O[C@@H](CN(C)CC1CCOCC1)[C@@H](C)CN([C@H](C)CO)S2(=O)=O	–	–	–	·	–
COc1ccc(-c2ccc(-c3nc4c(c(=O)[nH]c(=O)n4Cc4ccccc4)n3C)o2)c([N+](=O)[O-])c1	·	24	·	–	–
C[C@@H]1CN([C@H](C)CO)C(=O)c2cc(NS(=O)(=O)c3ccc(Cl)cc3)ccc2O[C@@H](C)CCCCO[C@@H]1CN(C)Cc1ccc(Cl)c(Cl)c1	–	–	–	·	–
CCN(Cc1nc2cc(Cl)ccc2c(=O)[nH]1)C(=O)c1nn(C)c(=O)c2ccccc12	–	–	–	–	63
CNC[C@H]1Oc2ccc(NC(=O)Nc3c(C)noc3C)cc2C(=O)N([C@@H](C)CO)C[C@H]1C	–	–	–	·	–
Cc1ccc(S(=O)(=O)Nc2ccc3c(c2)CC(=O)N([C@@H](C)CO)C[C@@H](C)[C@@H](CN(C)Cc2ccc(Oc4ccccc4)cc2)O3)cc1	–	–	–	·	–
COc1ccc2c3c(n(C)c2c1)[C@H](CO)N(C(=O)C1CCCC1)CC31CCN(C)CC1	–	·	–	·	–
CC(C)n1nnnc1C1c2ccccc2C(=O)N1CCc1c[nH]c2ccccc12 (stereo not given)	-30	·	–	·	·
Cc1cc(C(=O)NCCC2=CCCCC2)ccc1[N+](=O)[O-]	-35	·	·	–	–

Assay outcomes as filed in PubChem.
